This is an account of results in PubChem BioAssay (Tox21).

Assay [1] can be described thus: qHTS assay to test for compound auto fluorescence at 535 nm (green) in HEK293 cells (AID 720680).
A short description of assay [2]: qHTS assay to test for compound auto fluorescence at 460 nm (blue) in HEK293 cell free culture (AID 720681). The essentials:
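Blue fluorescence (Ex 405/Em 460 nm, triamterene-equivalent) was read immediately after pin transfer of compound or DMSO into medium (DMEM, 10% FBS) without cells.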
For orientation: Quantitative high-throughput screening tests each substance at several concentrations.

Assay [3] in a line: qHTS assay to test for compound auto fluorescence at 535 nm (green) in HEK293 cell free culture (AID 720682). In outline:
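No cells present: wells hold DMEM supplemented with 10% FBS, into which compound or vehicle is pinned. Green emission is then recorded (485 nm excitation, 535 nm emission) and scaled to fluorescein.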

The nature of assay [4]: qHTS assay to test for compound auto fluorescence at 590 nm (red) in HEK293 cell free culture (AID 720683). Note: potency is the fitted concentration of half-maximal effect. In outline: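 Red-channel autofluorescence of compounds in culture medium (DMEM, 10% FBS), no cells, measured at 540/590 nm. Rose Bengal sodium is the reference fluorophore for equivalence.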
Assay [5] can be described thus: qHTS assay to test for compound auto fluorescence at 590 nm (red) in HepG2 cell free culture (AID 720684). Note: potency is the fitted concentration of half-maximal effect. The essentials:
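Plate contents were MEM with 10% FBS plus test compound or DMSO, no cells. Fluorescence was recorded with 540 nm excitation and 590 nm emission.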

Assay [6] in a line: qHTS assay to test for compound auto fluorescence at 460 nm (blue) in HepG2 cell free culture (AID 720685). In outline: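 Compound (23 nL) or DMSO pinned into cell-free MEM with 10% FBS; blue fluorescence read at 405/460 nm excitation/emission, expressed as auto-fluorescence equivalency to triamterene.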
The nature of assay [7]: qHTS assay to test for compound auto fluorescence at 535 nm (green) in HepG2 cell free culture (AID 720686). Note: potency is the fitted concentration of half-maximal effect.
Assay [8] is described as follows: qHTS assay to test for compound auto fluorescence at 460 nm (blue) in HepG2 cells (AID 720687). The essentials:
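Blue-channel autofluorescence (Ex/Em 405/460 nm, triamterene-equivalent) was measured after 1 hr compound exposure at 37 C, 5% CO2. Cells were HepG2, plated overnight at 37 C in MEM plus 10% FBS.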

Assay [9] deals with Glucocorticoid receptor (Homo sapiens) (UniProt P04150). The experiment in a line: qHTS assay to identify small molecule agonists of the glucocorticoid receptor (GR) signaling pathway (AID 720691; active = well fitted activation curve with a large enough effect in the signal ratio in the repeat runs, not every such curve was filed as active; the % refers to the signal ratio). In outline:
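Agonist mode in a HeLa line carrying a GRE-controlled beta-lactamase reporter. Compounds act for 18 h at 37 C before a 2 h room-temperature FRET substrate step and fluorescence reading.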

The target is the same in assay [10]. The experiment in a line: qHTS assay to identify small molecule antagonists of the glucocorticoid receptor (GR) signaling pathway (AID 720692; active = well fitted inhibition curve with a large enough effect in the signal ratio in the repeat runs, not every such curve was filed as active; the % refers to the signal ratio; note: potency is the fitted concentration of half-maximal effect). In outline:
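Cells plated, rested 4 h at 37 C/5% CO2; compounds in DMSO pin-transferred; dexamethasone added to 5 nM final; 18 h at 37 C; B/G FRET substrate added, 2 h room temperature; fluorescence measured.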

Assay [11] in a line: qHTS assay for identifying genotoxic compounds that show differential cytotoxicity against isogenic chicken DT40 cell lines with known DNA damage response pathways - Rev3 mutant cell line (AID 743014). Note: nearly all actives have a fitted effect of over 55% in size. Note: potency is the fitted concentration of half-maximal effect.
Assay [12] is described as follows: qHTS assay for identifying genotoxic compounds that show differential cytotoxicity against isogenic chicken DT40 cell lines with known DNA damage response pathways - Rad54/Ku70 mutant cell line (AID 743015). Note: nearly all actives have a fitted effect of over 60% in size. Note: potency is the fitted concentration of half-maximal effect.
Assay [13] can be described thus: qHTS assay to identify small molecule antagonists of the androgen receptor (AR) signaling pathway - cell viability counter screen (AID 743033; note: nearly all actives have a fitted effect of over 45% in size; note: potency is the fitted concentration of half-maximal effect).
The nature of assay [14]: qHTS assay to identify small molecule antagonists of the androgen receptor (AR) signaling pathway using the MDA cell line - cell viability counter screen (AID 743041; note: nearly all actives have a fitted effect of over 45% in size). In outline:
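R1881-driven MDA-kb2 AR-luc cells, 3,000/well, were dosed with library compounds for 16 h; cell health came from CellTiter-Fluor fluorescence in the reporter wells.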

A short description of assay [15]: qHTS assay to identify small molecule antagonists of the glucocorticoid receptor (GR) signaling pathway - cell viability counter screen (AID 720693). Note: nearly all actives have a fitted effect of over 55% in size. Note: potency is the fitted concentration of half-maximal effect.
Assay [16] is described as follows: qHTS assay for identifying genotoxic compounds that show differential cytotoxicity against isogenic chicken DT40 cell lines with known DNA damage response pathways - wild type cell line (AID 743012). Note: nearly all actives have a fitted effect of over 60% in size. Note: potency is the fitted concentration of half-maximal effect. The essentials:
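Cells (DT40 wild type, 300/well) are treated with DMSO-dissolved compounds after a ~0.5 h pre-incubation and kept 40 h at 37 C/5% CO2. Viability is then measured by CellTiter-Glo luminescence following 30 min at room temperature.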

Values joined by “and” are separate entries in the source; they are usually repeats but may differ in a detail not shown here. Identical values can stand only once. Results filed as inconclusive are left out. More than one record can exist for a structure, and the calls need not agree. Active and inactive are the calls of the source. Unless noted, calls come from the whole dose curve; as a rule, active = well fitted curve in the direction sought with a large enough effect in the repeat runs; inconclusive = weak or mixed curves; inactive = no such curve, though single readings can be large; an effect the other way counts as inactive or inconclusive.
Tags give direction and shape of the fitted curve or compound fluorescence and quenching.

Chain of Glucocorticoid receptor (Homo sapiens) (P04150 whole entry, looked up): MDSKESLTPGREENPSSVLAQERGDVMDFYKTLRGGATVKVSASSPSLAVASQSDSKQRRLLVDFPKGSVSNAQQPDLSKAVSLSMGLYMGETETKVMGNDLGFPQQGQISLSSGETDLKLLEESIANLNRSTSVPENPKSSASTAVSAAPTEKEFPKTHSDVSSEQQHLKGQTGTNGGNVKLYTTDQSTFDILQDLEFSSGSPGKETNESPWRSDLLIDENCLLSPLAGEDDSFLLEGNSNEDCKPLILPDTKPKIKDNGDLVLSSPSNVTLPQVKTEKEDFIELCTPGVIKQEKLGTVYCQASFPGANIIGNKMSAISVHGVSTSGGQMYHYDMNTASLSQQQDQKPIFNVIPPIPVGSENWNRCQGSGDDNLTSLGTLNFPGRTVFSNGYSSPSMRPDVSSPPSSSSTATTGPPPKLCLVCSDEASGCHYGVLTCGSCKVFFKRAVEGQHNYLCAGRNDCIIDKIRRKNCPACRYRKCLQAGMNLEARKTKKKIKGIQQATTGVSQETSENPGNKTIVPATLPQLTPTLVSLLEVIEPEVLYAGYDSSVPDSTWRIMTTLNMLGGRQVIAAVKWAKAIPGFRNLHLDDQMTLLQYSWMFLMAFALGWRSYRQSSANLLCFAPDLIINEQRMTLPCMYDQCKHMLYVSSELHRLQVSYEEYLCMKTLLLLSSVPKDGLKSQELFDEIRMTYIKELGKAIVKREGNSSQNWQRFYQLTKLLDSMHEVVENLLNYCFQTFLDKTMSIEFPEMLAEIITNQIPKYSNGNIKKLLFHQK

In the case of `Cc1ccc(C(=O)c2cc(O)c(O)c([N+](=O)[O-])c2)cc1`, the Potency entry in assay [1], in assay [3], in assay [4], in assay [5], in assay [7] and in [9] was “inactive” each time. For the same compound, the Potency entry in assay [13] and in [14] was “inactive” throughout. Further, the outcome in assay [2], in assay [6] and in assay [8] was inactive. Also, the Potency is 34.7 µM (active) in assay [10]; “inactive and 68.6 µM (active)” in assay [11]; 48.6 µM (active) in [12].
As to `O=C(Nc1ccc([N+](=O)[O-])cc1Cl)c1cc(Cl)ccc1O`, the Potency entry in assay [1], in [3], in [4], in assay [5], in assay [7] and in [9] was “inactive” each time. Also, the outcome in [2], in assay [6] and in assay [8] was inactive. Moreover, the Potency in [15] is 0.275 µM (active); in [16] it was 422 nM (active) and 770 nM (active); in [11], 473 nM (active) and 686 nM (active); in assay [12], 473 nM (active) and 611 nM (active); in [13], 1.51 µM (active) and 436 nM (active).
Consider `Nc1ncnc2nc[nH]c12`, for which the Potency result in [1], in assay [3], in [4], in assay [5], in assay [7] and in assay [9] was “inactive” each time. Further, the Potency result in assay [10], in assay [16], in [11], in assay [12], in assay [13] and in assay [14] was “inactive” each time. In addition, the compound was called inactive in [2], in assay [6] and in [8].
For `CCC(C)c1ccccc1O` (stereo not given), the Potency entry in assay [1], in [3], in assay [4], in assay [5], in [7] and in assay [9] was “inactive” in each case. For the same compound, the Potency entry in assay [10], in [15], in assay [16], in assay [11], in assay [12] and in assay [13] was “inactive” each time. Moreover, the Potency entry in assay [14] was “inactive”. Also, the compound was called inactive in assay [2], in [6] and in assay [8].
On to `Cc1ncc[nH]1`, for which the Potency entry in assay [1], in assay [3], in assay [4], in [5], in assay [7] and in [9] was “inactive” in each case. For the same compound, the Potency entry in [10], in [16], in assay [11], in [12] and in assay [13] was “inactive” throughout. Further, the outcome in assay [2], in assay [6] and in [8] was inactive.
For the compound `O=C1OC2(c3cc(Br)c(O)c(Br)c3Oc3c2cc(Br)c(O)c3Br)c2c(Cl)c(Cl)c(Cl)c(Cl)c21`, the Potency entry in [1], in [3], in assay [9], in assay [11], in [12] and in [13] was “inactive” throughout. Further, the compound was classed as inactive in [2], in assay [6] and in [8]. Moreover, the Potency was 2 µM [fluorescent] (active) and 14.1 µM [fluorescent] (active) in assay [4]; 1.78 µM [fluorescent] (active) and 10 µM [fluorescent] (active) in [5]; 28.2 µM [fluorescent] (active) in assay [7]; 49.1 µM (active) and inactive in assay [10].
For `O=CCCCC=O`, the Potency entry in assay [1], in assay [3], in [4], in [5], in assay [7] and in [9] was “inactive” each time. For the same compound, the Potency result in [15], in assay [13] and in [14] was “inactive” throughout. The outcome in assay [2], in assay [6] and in [8] was inactive. Also, the Potency in assay [16] is 6.11 µM (active); in [11] it was 2.17 µM (active); in assay [12], “inactive and 2.73 µM (active)”.
Consider `O=c1oc(=O)c2cc3c(=O)oc(=O)c3cc12`, for which the Potency entry in assay [1], in [3], in assay [4], in assay [5], in assay [7] and in assay [15] was “inactive” each time. The Potency result in assay [16], in assay [11], in assay [12], in [13] and in assay [14] was “inactive” each time. Further, the compound was classed as inactive in assay [2], in assay [6] and in assay [8].
